# Screens as filed in PubChem BioAssay.
# hcDAF12 agonist: H. contortus DAF-12 nuclear receptor activators, primary screen, cell-based, luminescence, HEK293, lit1-tk-luc reporter. HEK293 hcDAF-12 lit1-tk-luc reporter; 0% DMSO, 100% Δ7-dafachronic acid. activation, % at 6.8 µM. actives 1.4% (n = 370,000);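 active = activation above the mean of all tested compounds plus 3 SD, cut at about 5.5% in these data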;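 also: 100% = response to 3 µM Δ7-dafachronic acid high control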
# DAX1 inh-1: DAX1 (NR0B1) inhibitors, primary screen, cell-based, HEK293, Gal4-DAX1, luciferase luminescence | actives 0.99% (n = 340,000) | inhibition, % at 6.75 µM | Nuclear receptor subfamily 0 group B member 1 (Homo sapiens), P51843 | HEK293 Gal4-DAX1 luciferase reporter;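 active = inhibition above the mean over all tested compounds plus 3 SD, cut at about 4.2% in these data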;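 also: 0% = DAX1-transfected cells with DMSO and 100% = empty-vector control cells with DMSO; inhibition shows as a rise in luminescence from relieved DAX1 repression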
# ssDAF-12 act: S. stercoralis DAF-12 nuclear receptor activators, primary screen, cell-based, luminescence, HEK293, GRIP1 co-expression, lit1-tk-luc | Nuclear hormone receptor DAF-12 (Strongyloides stercoralis) | HEK293 ssDAF-12/GRIP1 lit1-tk-luc reporter; % of 3 µM dafachronic acid response | activation, % at 6.8 µM | actives 1% (n = 370,000) | AID 652126, 2013;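 active = activation above the mean over all tested compounds plus 3 SD, cut at about 0.9% in these data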;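 also: 0% = DMSO-only wells and 100% = 3 µM delta7-dafachronic acid wells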
# AHR activator: AHR activators, primary screen, cell-based, luminescence, luciferase reporter, human | Aryl hydrocarbon receptor (Homo sapiens), P35869 | AHR-responsive luciferase reporter cells | activation, % at 5 µM | actives 2.5% (n = 320,000) | AID 2796, 2010; in the data active = activation above about 47%;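 also: 0% = vehicle wells and 100% = reference agonist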
# Target sequence (P35869 whole entry, looked up): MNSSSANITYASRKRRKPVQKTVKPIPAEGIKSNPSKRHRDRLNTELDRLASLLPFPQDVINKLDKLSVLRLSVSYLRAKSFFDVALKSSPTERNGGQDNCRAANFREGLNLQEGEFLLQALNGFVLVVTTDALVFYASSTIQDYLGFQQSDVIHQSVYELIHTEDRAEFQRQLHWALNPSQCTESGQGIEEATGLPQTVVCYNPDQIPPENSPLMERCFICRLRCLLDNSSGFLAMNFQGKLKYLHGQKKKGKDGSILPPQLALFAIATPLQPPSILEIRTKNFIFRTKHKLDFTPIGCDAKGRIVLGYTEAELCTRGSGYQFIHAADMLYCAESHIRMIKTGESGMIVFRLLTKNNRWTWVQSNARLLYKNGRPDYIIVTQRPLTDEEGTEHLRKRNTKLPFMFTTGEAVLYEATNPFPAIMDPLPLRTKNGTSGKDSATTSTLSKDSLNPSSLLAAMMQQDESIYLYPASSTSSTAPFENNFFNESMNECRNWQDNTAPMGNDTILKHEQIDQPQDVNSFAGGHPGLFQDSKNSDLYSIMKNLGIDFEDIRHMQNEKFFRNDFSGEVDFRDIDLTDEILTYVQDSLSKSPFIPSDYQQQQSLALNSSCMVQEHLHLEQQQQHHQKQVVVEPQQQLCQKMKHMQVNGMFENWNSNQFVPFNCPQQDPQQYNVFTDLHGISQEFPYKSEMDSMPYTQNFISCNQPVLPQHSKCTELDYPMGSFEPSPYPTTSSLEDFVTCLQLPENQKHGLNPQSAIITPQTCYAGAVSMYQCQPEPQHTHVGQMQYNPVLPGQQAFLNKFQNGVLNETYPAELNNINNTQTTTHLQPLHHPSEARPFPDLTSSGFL
# hgDAF12 agonist: H. glycines DAF-12 receptor agonists, primary screen, cell-based, luminescence, HEK293, GAL4 fusion, UAS-luciferase; Nuclear hormone receptor DAF-12 (Heterodera glycines), GAL4 fusion; HEK293 GAL4-hgDAF12 UAS-luciferase reporter, agonist luminescence; normalized to butyrate control; activation, % at 6.8 µM; actives 1.8% (n = 370,000); AID 687014, 2013;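 active = activation above a cutoff set at the mean of all screened compounds plus 3 SD, cut at about 10% in these data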;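 also: 0% = DMSO wells and 100% = sodium butyrate wells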
# DAX1 inh-2: DAX1 (NR0B1) inhibitors on StAR promoter, primary screen, cell-based, luminescence, SF-1 (NR5A1), full-length DAX-1 | HEK293T StAR-luciferase reporter, SF-1/DAX-1 repression relief | inhibition, % at 6.8 µM | actives 1.1% (n = 370,000);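 active = inhibition above the mean over all tested compounds plus 3 SD, cut at about 3.6% in these data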;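 also: 0% = DAX-1 cells with DMSO and 100% = cells lacking DAX-1 with DMSO; higher inhibition means more luminescence from relief of DAX-1 repression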
# * hit, by the source's call; / = not tested or not shown. Only some compounds are listed: those with a hit (about 5.7% of all), similar ones and a draw of the others.
SMILES,hcDAF12 agonist,DAX1 inh-1,ssDAF-12 act,AHR activator,hgDAF12 agonist,DAX1 inh-2
COc1ccccc1CCn1cnc(-c2ccc(Br)cc2)c1CC(C)C,-0.8,/,-1.4,/,-1.1,-0.2
CC(C)C[C@H]1CN=C(Nc2ccccc2)N1CC1CCC(C(C)(C)C)CC1 (some centres not stated),/,4.5*,/,0.3,/,/
COc1ccc(-c2cc(-c3ccc(Br)cc3)nc3ncnn23)cc1OC,-1.7,1.1,-1.6,53.9*,-0.8,-0.2
CCCCCCOc1ccc(C(CC(N)=O)C(=O)O)cc1 (configuration not stated),-1.1,4.4*,0.3,1.1,-2.1,-0.3
Clc1ccc(C2Nc3cccc4cccc(c34)N2)c(Cl)c1,1.6,-2.1,-0.7,/,-6.8,-0.2
Cc1ccc(Cn2nnc3c2-c2ccccc2S(=O)(=O)N(C)C3)cc1,-2.4,/,-1.7,/,-2.8,-1.0
CC(=O)Nc1nc2cc3c(cc2s1)OCO3,3.8,1.8,-0.7,54.3*,13.0*,3.2
CN(C)c1cccc(C(=O)NC2CCCCCC2)c1,1.7,1.2,-0.7,25.0,8.9,2.0
O=c1c2[nH]c3ccccc3c2ncn1C1CCCCC1,1.2,-0.1,-0.8,47.7*,8.4,1.0
Clc1ccc(OCCSc2ncccn2)cc1,1.4,2.9,-0.2,-2.9,9.6,1.6
COc1cc(C#Cc2c(-c3cncn3C)n(C)c3ccc(-c4cc(OC)c(OC)c(OC)c4)cc23)cc(OC)c1,-2.8,-1.7,-1.8,40.0,-4.8,-0.9
O=C(c1cnn2c(C(F)F)cc(-c3ccccc3)nc12)N1CCSCC1,-0.5,4.6*,-1.3,0.3,3.9,-0.2
O=C1CCCCCN1Cc1nnc(SCc2nc3ccccc3s2)n1-c1ccccn1,5.7*,1.9,1.9*,23.9,9.0,1.8
Cn1c(C(=O)NC2CCCCC2)cc2sccc21,6.0*,1.4,0.3,-4.7,8.2,2.4
COc1ccc(-c2csc(NC(=O)CSc3nc(SC)ns3)n2)cc1,3.3,-2.0,-1.4,58.3*,7.3,-0.1
Cc1nc(NC(=O)c2ccccc2O)sc1C,0.6,2.6,-0.8,11.8,4.8,0.8
Nc1nc(CSc2nc3ccccc3[nH]2)cs1,4.2,4.6*,0.2,22.4,4.2,0.1
Cc1cc2c(cc1C)-c1nnnn1C(C)(C)C2,2.8,-0.5,-1.4,-0.8,-0.4,-0.8
Cc1cc(NC(=O)c2ccco2)c(=O)n(Cc2cccc(C(F)(F)F)c2)c1,-1.2,-0.6,-0.9,-4.6,-1.4,-0.2
O=C(CNS(=O)(=O)c1ccc(Cl)c(C(F)(F)F)c1)NC1CCCCCC1,0.0,0.4,-0.7,-0.3,-0.6,-0.4
CC(=O)c1ccc(NC(=O)CCS(=O)(=O)c2ccc3c(c2)n(C)c(=O)c(=O)n3C)cc1,/,4.8*,/,0.6,/,/
CCn1c(O)c(C2=c3ccccc3=NC2=O)c2cc(Br)ccc21,4.6,/,1.0*,18.1,2.7,-0.2
CC(=O)Nc1ccc(NC(=O)CCS(=O)(=O)c2ccc3c(c2)oc(=O)n3C)cc1,-0.2,0.2,0.2,-0.5,-0.4,0.1
CN(C)c1ccc(N=Nc2cccc(F)c2)cc1,5.6*,1.3,1.4*,6.6,11.0*,2.8
CN1CCN(CC(=O)NN(Cc2ccccc2)c2ccccc2)CC1,-0.5,4.5*,-1.3,-0.2,-3.0,0.5
SMILES,hcDAF12 agonist,DAX1 inh-1,ssDAF-12 act,AHR activator,hgDAF12 agonist,DAX1 inh-2
Cc1ccc(Nc2nc(Cl)nc(N(C)C#N)n2)cc1,2.0,2.0,-0.4,54.7*,-1.7,-0.1
O=C(CNc1cccc2ccccc12)N/N=C/c1ccc([N+](=O)[O-])o1,-3.9,-0.6,-1.9,65.1*,-11.0,-3.1
O=c1c2cc(Br)ccc2nc(-c2ccccc2)n1O,0.2,-0.1,0.1,47.6*,-1.1,0.6
CCCOc1ccc(Cc2c(O)nc(SC)[nH]c2=O)cc1,0.4,-0.4,-0.5,17.2,-0.2,-0.4
C/C(=N\NC(=O)c1c(Cl)cnn1C)c1ccc(NC(=O)c2ccc(Br)o2)cc1,1.3,0.1,-0.5,/,8.0,6.3*
CCCCN1CC(COCc2ccccc2)Oc2cccc(NCc3cc(OC)c(OC)c(OC)c3)c2S1(=O)=O (configuration not stated),-1.5,/,-1.3,/,-3.7,-3.7
CC[N+]1(CC(O)COC2CC(C)CC(C)(C)C2)CCOCC1 (configuration not stated),-0.2,0.5,-1.6,3.5,0.2,-0.6
COc1ccc(C(CC(=O)O)NS(=O)(=O)c2ccc3c(c2)N(C(C)=O)CC(C)O3)cc1 (configuration not stated),0.1,1.2,-1.0,-0.8,2.9,0.5
COc1cccc(/C(O)=C2/C(=O)C(=O)N(CCCN3CCOCC3)C2c2ccncc2)c1 (configuration not stated),-1.9,0.0,-1.1,2.2,-1.0,-0.1
CCCCNC(=O)c1ccc2nc(CC)c(N(CC)CCN(C)C)n2c1,0.3,/,0.9*,/,1.5,0.5
O=C(Nc1nccs1)c1cc(-c2ccccn2)nc2c(Cl)cccc12,3.7,0.8,-0.4,75.8*,2.1,0.0
Cc1[nH]nc(-c2ccc(O)cc2O)c1-c1ccc(Cl)cc1,-1.6,-2.5,-1.4,14.4,-4.3,-1.2
CC(=O)NNC(=O)c1csc(-c2csc(C)n2)n1,-2.2,7.3*,-1.4,-1.0,-0.2,-0.2
Cc1ccc(-n2c(CSc3nc(C)cc(C)n3)nnc2SCC(=O)NCc2ccco2)cc1,5.6*,-0.3,0.9*,3.0,3.5,0.8
CCOc1ccccc1NC(=O)/C=C/C(N)=O,-0.9,-0.7,-0.8,-5.1,2.0,1.0
Cc1ccccc1NC(=O)/C(C#N)=C/c1ccsc1,5.2,3.0,0.1,70.1*,5.5,1.4
Cc1ccccc1-c1csc(N)n1,0.3,0.7,-0.2,/,1.3,1.8
COc1ccc(NC(=O)CSc2nnc(-c3cccs3)n2N)c(OC)c1,-0.9,1.1,-1.1,1.6,-2.7,-1.5
O=C(c1ccc(NC2=NC3CS(=O)(=O)CC3S2)cc1)N1CCN(c2ccc([N+](=O)[O-])cc2)CC1 (configuration not stated),-1.8,0.3,-1.0,-0.2,-1.8,0.5
CCOc1ccc2nc(NC(=O)c3ccoc3C)sc2c1,6.2*,-2.6,0.4,-9.0,11.0*,2.5
